A selection: hits, their analogues and other compounds. The true share with any hit is near 11%.
PNC inhibitor = blocks assembly of the perinucleolar compartment; 3.1% of 140,000 active; AID 2417; PC3M PTB-GFP, PNC prevalence imaging, 16 h; hits give low values; activity change (PNC), negative = inhibition, % at 10 µM;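 active = readout at or below -70, meaning at least 70% loss of cells showing the perinucleolar compartment, a nuclear body marking cancer cells; inconclusive = readout between -30 and a set limit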
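Compounds are pinned in duplicate onto adhered PC3M cells stably expressing GFP-tagged PTB and incubated 16 h at 37 C. Cells are then fixed, nuclei stained with Hoechst, and PNC-positive cells counted.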
IMPase cell inh = cell-permeable inhibitors of inositol monophosphatase (IMPase). CHO-M1 cells, IP1 accumulation, HTRF TR-FRET ratio. 120,000 tested, under 10 active. P97697. inhibition (IP1 accumulation), % at 46.1 µM; active = well fitted curve in the direction sought with a large enough effect in the signal ratio, not every such curve was filed as active; inconclusive = small, poorly fitted or top-dose-only effect, or a change in a side signal; inactive = no such curve, though single readings can be large or run the other way; the % refers to the signal ratio;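 also: cells stimulated with carbachol in lithium chloride buffer; higher means more IMPase inhibition seen as more IP1 and lower FRET ratio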
Target sequence (P97697 whole entry, looked up): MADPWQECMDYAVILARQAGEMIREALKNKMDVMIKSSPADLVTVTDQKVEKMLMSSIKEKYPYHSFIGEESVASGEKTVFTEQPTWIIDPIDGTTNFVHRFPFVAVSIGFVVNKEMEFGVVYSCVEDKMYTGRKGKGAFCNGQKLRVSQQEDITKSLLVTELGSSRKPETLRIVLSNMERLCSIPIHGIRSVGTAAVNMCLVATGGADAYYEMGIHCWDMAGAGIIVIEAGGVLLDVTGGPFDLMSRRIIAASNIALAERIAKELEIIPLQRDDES
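CHO-M1 cells (CHO stably expressing M1 receptor), compound up to 46 uM final, stimulated with carbachol (50 uM as added) in buffer with 50mM LiCl, pH 7.4, 30 min at 37C. Cytosolic IP1 read by TR-FRET; AC50 from Hill fits.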
IMPase Li cell = IMPase inhibition in cells with lithium potentiation | Potency, µM (doses to about 59.4 µM), actives largely listed as inhibitors | 0.35% of 210,000 active | CHO-M1 cells, IP1 TR-FRET (IP-One), carbachol + lithium; active = well fitted inhibition curve with a large enough effect; inconclusive = small, poorly fitted or top-dose-only effect; inactive = no such curve, though single readings can be large or run the other way;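 also: IP1 builds up when IMPase is blocked and the TR-FRET signal falls; nearly all actives have a fitted effect of over 50% in size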
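CHO cells stably expressing M1 receptor (2000/well, cultured 16–30 h) treated 30 min at 37C with compound plus low lithium. Cytosolic IP1 by TR-FRET (665/620 ratio and 620 channel) after 10 min lysis; AC50 by Hill fit.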
ALDH1A1 inh = blocks purified human ALDH1A1 activity; P00352; Purified ALDH1A1, NADH fluorescence, propionaldehyde substrate; Potency, µM (doses to about 75.3 µM), usual class: inhibitors; 7.3% of 220,000 active
Target sequence (P00352 whole entry, looked up): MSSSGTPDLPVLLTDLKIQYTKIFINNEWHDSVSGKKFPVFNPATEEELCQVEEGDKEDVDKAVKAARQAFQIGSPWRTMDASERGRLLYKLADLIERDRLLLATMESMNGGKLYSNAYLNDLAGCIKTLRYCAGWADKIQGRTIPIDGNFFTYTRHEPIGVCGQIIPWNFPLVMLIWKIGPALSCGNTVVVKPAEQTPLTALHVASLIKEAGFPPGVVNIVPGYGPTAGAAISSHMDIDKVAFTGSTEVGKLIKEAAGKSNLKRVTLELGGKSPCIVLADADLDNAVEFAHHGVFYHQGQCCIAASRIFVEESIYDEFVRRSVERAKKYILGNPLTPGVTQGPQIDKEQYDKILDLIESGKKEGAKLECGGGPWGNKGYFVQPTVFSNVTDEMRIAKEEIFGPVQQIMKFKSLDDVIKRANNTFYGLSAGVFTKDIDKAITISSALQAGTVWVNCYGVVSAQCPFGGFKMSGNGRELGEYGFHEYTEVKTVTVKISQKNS
HPGD inh = HPGD (human) dehydrogenase inhibition. Potency, µM, usual class: inhibitors. 4.3% of 150,000 active. AID 894. P15428. purified HPGD, NADH fluorescence kinetic, PGE2 substrate
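NADH formation kinetics: reaction with 30 uM PGE2 and 1 mM NAD+ (final), 20 nM enzyme, Tris-HCl pH 8 with Tween 20, after 15 min compound preincubation at room temperature. Fluorescence change, last versus first of five reads.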
Large screens that a line does not name were inactive. Unless noted, calls follow the shape of the dose curve; as a rule, active = well fitted inhibition curve with a large enough effect (not every such curve was filed as active); inconclusive = small, poorly fitted or top-dose-only effect, or another doubt; inactive = no such curve, though single readings can be large or run the other way.

O=C(O)CCSCc1ccc(I)cc1	none (no result: PNC inhibitor, IMPase cell inh)
O=C(CN1CCOCC1)Nc1ccc(Oc2ccc(NC(=O)CN3CCOCC3)cc2)cc1	ALDH1A1 inh 17.8µM, HPGD inh inconclusive
CCN(CC)C(=O)CSc1nc(-c2ccccc2)cc(=O)[nH]1	ALDH1A1 inh inconclusive (no result: PNC inhibitor, IMPase cell inh, HPGD inh)
O=C(/C=C/c1ccco1)N1CCCC(c2ccccc2)C1 (configuration not stated)	ALDH1A1 inh 10µM (no result: PNC inhibitor, IMPase cell inh, HPGD inh)
CCOC(=O)C1CCN(C(=O)COc2cccc(C)c2)CC1	PNC inhibitor -84.8
CCCOc1ccc(N2C(=O)CC(N3CCN(c4ccccc4F)CC3)C2=O)cc1 (configuration not stated)	ALDH1A1 inh inconclusive
CN(C)S(=O)(=O)c1ccc(/C(O)=C2/C(=O)C(=O)N(Cc3cccnc3)C2c2cccs2)cc1 (configuration not stated)	ALDH1A1 inh inconclusive (no result: PNC inhibitor, IMPase cell inh, HPGD inh)
O=C(CSc1nc2ccccc2[nH]1)N/N=C/C=C/c1ccccc1[N+](=O)[O-]	ALDH1A1 inh 4.5µM (no result: IMPase cell inh)
Clc1ccc(CCNC(c2cccc(Cl)c2)c2nnc(-c3ccccc3)o2)cc1 (configuration not stated)	none (no result: PNC inhibitor, IMPase Li cell, ALDH1A1 inh, HPGD inh)
COc1ccc(-n2nnnc2SCC(=O)Nc2cccc(NC(C)=O)c2)cc1OC	HPGD inh inconclusive
O=C(CSc1nnc(SCc2ccccc2)s1)NNC(=S)Nc1ccccc1	PNC inhibitor inconclusive, ALDH1A1 inh 3.2µM, HPGD inh 10µM
S=c1[nH]nc(-c2cccc(Br)c2)o1	PNC inhibitor inconclusive, IMPase cell inh inconclusive, IMPase Li cell 10µM, ALDH1A1 inh 6.3µM
N#Cc1cccc(-c2nc3cnc(N4CCOCC4)nc3n(C3CC3)c2=O)c1	ALDH1A1 inh inconclusive (no result: PNC inhibitor, IMPase cell inh, HPGD inh)
COc1ccc(C(=O)CSc2nnc(CNc3ccc(C)cc3C)n2Cc2ccco2)cc1	ALDH1A1 inh 7.1µM, HPGD inh inconclusive
O=C1CCCC(O)=C1Sc1ccccc1C(=O)O	none (no result: PNC inhibitor, IMPase cell inh, HPGD inh)
CCCCC1CCC(C(=O)N2CCOCC2)CC1 (configuration not stated)	HPGD inh 16µM (no result: IMPase cell inh)
Cc1ccc(C(=O)N/N=C2/NC(=O)CC(C(=O)Nc3ccccc3)S2)cc1 (configuration not stated)	none
O=C(NC1CCCC1)C1CCN(c2nccs2)CC1	HPGD inh 14.1µM
Cc1nn(Cc2c(Cl)cccc2Cl)c(C)c1NC(=O)CCCn1nc(C)c([N+](=O)[O-])c1C	ALDH1A1 inh 3.55µM (no result: IMPase cell inh)
O=C(Nc1ccccn1)C(NS(=O)(=O)c1cccc2nsnc12)c1ccccc1 (configuration not stated)	ALDH1A1 inh inconclusive, HPGD inh 32µM
O=C(CSc1nnc(Cc2ccccc2)n1Cc1ccco1)NC1CCCC1	ALDH1A1 inh 22.4µM
Cc1nc(CC(C)C)cc(C(=O)N2CCCC(CNS(=O)(=O)c3cccs3)C2)n1 (configuration not stated)	none (no result: PNC inhibitor, IMPase cell inh, HPGD inh)
O=C1/C(=C/c2cccs2)NC(=S)N1C1CC1	ALDH1A1 inh inconclusive, HPGD inh 16µM (no result: IMPase cell inh)
COc1ccc(C(=O)/C=C/NCc2ccc(F)cc2)cc1OC	ALDH1A1 inh 22µM (no result: PNC inhibitor, IMPase cell inh, IMPase Li cell, HPGD inh)
O=C1/C(=C\c2ccco2)NC(=S)N1c1ccccc1	none (no result: PNC inhibitor, IMPase cell inh, HPGD inh)
CC(C)[C@@H]1C(=O)N(S(C)(=O)=O)[C@H]2CCN(C(=O)/C=C\CN3CCCCC3)[C@@H]12	none (no result: PNC inhibitor)
CCCNS(=O)(=O)c1ccc(N2CCCC2=O)c([N+](=O)[O-])c1	none
COc1ccccc1C1C=C(c2ccc(C)cc2)Nc2nnnn21 (configuration not stated)	ALDH1A1 inh 14µM
COc1ccc(N2C(=O)CC(Cc3ccccc3)C2=O)cc1 (configuration not stated)	PNC inhibitor inconclusive, IMPase cell inh inconclusive
CCOCCCn1c(=S)[nH]c2cc(C(=O)NCC(OC)OC)ccc2c1=O	ALDH1A1 inh 8.9µM (no result: PNC inhibitor, IMPase cell inh, HPGD inh)
CCCCn1cnc2cc(NC(=O)c3cc(OC)c(OC)c(OC)c3)ccc21	none (no result: PNC inhibitor, IMPase Li cell, ALDH1A1 inh, HPGD inh)
COc1ccc(C2C(C(C)=O)=C(O)C(=O)N2C)c(OC)c1 (configuration not stated)	PNC inhibitor -127
S=C(Nc1ccc(Cl)cc1)N1CCN(Cc2ccccc2)CC1	none (no result: PNC inhibitor, IMPase cell inh, HPGD inh)
Cn1cc(SCC(=O)N2CCOCC2)c2ccccc21	PNC inhibitor -108
Nc1ccc(N2CCCCC2)c2nonc12	ALDH1A1 inh 7.9µM (no result: PNC inhibitor, IMPase cell inh, HPGD inh)
Brc1cc(Oc2cc(Br)c(Br)c(Br)c2Br)c(Br)c(Br)c1Br	none (no result: PNC inhibitor, IMPase cell inh)
O=C1C=CC(=O)N1CCCCCCN1C(=O)C=CC1=O	PNC inhibitor inconclusive, ALDH1A1 inh 0.22µM, HPGD inh 2.2µM
CNc1ncnc2c1ncn2[C@H]1C[C@@H](OP(=O)(O)O)[C@H](COP(=O)(O)O)O1	none (no result: PNC inhibitor, IMPase Li cell, ALDH1A1 inh, HPGD inh)
CCOc1cc(/C=C2\SC(=S)N(Nc3ccccc3)C2=O)ccc1O	ALDH1A1 inh 11µM
COc1ccc(NC(=S)NC(NC(=O)CCl)C(Cl)(Cl)Cl)c([N+](=O)[O-])c1 (configuration not stated)	ALDH1A1 inh inconclusive (no result: PNC inhibitor, IMPase cell inh, HPGD inh)
CC(Oc1ccc(Br)cc1)C(=O)NCc1cccnc1 (configuration not stated)	none (no result: PNC inhibitor, IMPase cell inh, IMPase Li cell)
C=CCNC(=O)CSc1cc([N+](=O)[O-])cc(S(=O)(=O)Cc2ccccc2)c1	ALDH1A1 inh 4.5µM, HPGD inh inconclusive (no result: IMPase cell inh)
CCCC(=O)Nc1cc(-c2nn(C)c(=O)c3ccccc23)ccc1N1CCOCC1	ALDH1A1 inh 28µM
CCOC(=O)C1CCN(C(=O)COc2ccc(Br)cc2)CC1	PNC inhibitor -96.9
CN(C)c1ccc(C(=O)OCC(=O)c2cccs2)cc1	PNC inhibitor -113 (no result: IMPase cell inh)
COc1ccc(CC(=O)Nc2ncc([N+](=O)[O-])s2)cc1OC	ALDH1A1 inh 20µM (no result: PNC inhibitor, IMPase cell inh, HPGD inh)
CN(C)CCC1c2ccc(Cl)cc2CCc2cccnc21 (configuration not stated) (tested in a mixture with another compound)	none (no result: PNC inhibitor, IMPase cell inh, IMPase Li cell, HPGD inh)
CCN(CC)C(=O)c1cn(-c2ccccc2)nc1-c1ccc2c(c1)OCCO2	none (no result: PNC inhibitor, IMPase cell inh, HPGD inh)
Brc1ccc(/C=N/Nc2ccccc2)cc1	HPGD inh inconclusive (no result: IMPase cell inh)
Cc1ccccc1COc1ccc(/C(O)=C2/C(=O)C(=O)N(CCCn3ccnc3)C2c2ccco2)cc1 (configuration not stated)	IMPase Li cell inconclusive, ALDH1A1 inh 11µM
